Format in all cases: functional
The target in test [1] is Solute carrier family 2, facilitated glucose transporter member 1 (Homo sapiens) (UniProt P11166). Kind of test: ST_JUDE_LEISH: Cytotoxicity at 2uM final concentration against transgenic Leishmania Mexicana promastigotes LmGLUT1 that are glucose transport deficient and complemented with the human glucose transporter GLUT1. Activity is measured by DNA content using SYBR green in vitro.

Test [2] addresses Hexose transporter 1 (Plasmodium falciparum) (UniProt O97467). Kind of test: ST_JUDE_LEISH: Cytotoxicity at 2uM final concentration against transgenic Leishmania Mexicana promastigotes LmPfHT that are glucose transport deficient and complemented with the Plasmodium falciparum hexose transporter. Activity is measured by DNA content using SYBR green in vitro.
Test [3] has as its target Glucose transporter (Leishmania mexicana) (UniProt O61059). Description: ST_JUDE_LEISH: Cytotoxicity at 2uM final concentration against transgenic Leishmania Mexicana promastigotes LmGT2 that are glucose transport deficient and complemented with the L. Mexicana glucose transporter 2. Activity is measured by DNA content using SYBR green in vitro.

Broadly, the inhibition is the relative decrease from the control value, in per cent.

Solute carrier family 2, facilitated glucose transporter member 1 (Homo sapiens), sequence (P11166 whole entry): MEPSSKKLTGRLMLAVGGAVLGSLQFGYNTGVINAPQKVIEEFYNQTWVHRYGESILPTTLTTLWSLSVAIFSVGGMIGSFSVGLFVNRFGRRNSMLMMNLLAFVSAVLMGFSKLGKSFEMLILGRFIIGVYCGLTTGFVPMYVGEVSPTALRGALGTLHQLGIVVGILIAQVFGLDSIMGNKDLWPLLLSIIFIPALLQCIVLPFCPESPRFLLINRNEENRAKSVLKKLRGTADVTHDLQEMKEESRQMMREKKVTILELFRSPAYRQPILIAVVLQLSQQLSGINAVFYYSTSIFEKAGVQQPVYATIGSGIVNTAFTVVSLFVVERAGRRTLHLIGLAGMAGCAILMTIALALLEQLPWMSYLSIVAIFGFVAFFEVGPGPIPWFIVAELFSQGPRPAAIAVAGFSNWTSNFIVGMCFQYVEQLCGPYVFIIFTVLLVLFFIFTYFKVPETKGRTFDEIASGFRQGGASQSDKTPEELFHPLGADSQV

Consider `Cc1cc(C)cc(OCC(O)CN(Cc2cc(Cl)cc(Cl)c2)C(=O)Nc2ccc(Cl)cc2)c1` (stereo not given), for which the values for the inhibition in test [1], in test [2] and in test [3] were 0.89%, -0.94% and -0.48%, respectively.
For `Cc1cc(N2CCCC2)nc(Nc2ccc(NC(=O)c3ccc4c(c3)OCO4)cc2)n1`, in that order: 13.5%, 3.61% and 5.78%.
The like results for `O=C(C1CCCCC1)N1CCOC(CCN2CCC(c3ccccc3)CC2)(c2ccc(Cl)c(Cl)c2)C1` (stereo not given) were, in that order, 15.2%, 16.1% and 13.5%.
As for `CC(=O)Nc1ccc(C(=O)Nc2ccc(-c3csc(-c4nc5ccccc5[nH]4)c3)cc2)cn1`, the values for the inhibition in test [1], in test [2] and in test [3] were 1.44%, 1.57% and 0.75%, respectively.
The like results for `CCCCCC(C)(C)NC[C@@H](O)[C@H](Cc1ccccc1)NC(=O)c1cc(NCC)cc(N2CCCC2=O)c1` were, in that order, -0.4%, 0.68% and -1.82%.
For `N=C(N)c1ccc2[nH]c(SCc3ccccc3)nc2c1`, in that order: 1.18%, 1.38% and 0.24%.
The like results for `Cc1cccc2nc(-c3cccc(-c4cccc(NC(=O)CN5CCN(C)CC5)c4)c3)[nH]c12` were, in that order, 8.23%, 7.52% and 6.83%.
As for `O=C(Nc1cccc(-c2cccc(-c3nc4cc(C(F)(F)F)ccc4[nH]3)c2)c1)Nc1ccc(F)c(F)c1F`, the values for the inhibition in test [1], in test [2] and in test [3] were -0.38%, -0.91% and 0.55%, respectively.
In the case of `Fc1ccc2[nH]c(-c3cccc(-c4cccc(CNCC5CCCO5)c4)c3)nc2c1` (stereo not given), the figures for the inhibition in test [1], in test [2] and in test [3] were -0.33%, -0.14% and -1.55%, respectively.
The like results for `CC(C)CNCc1cccc(-c2ccccc2CN(C(=O)NCCc2ccccc2)C2CCN(Cc3ccccc3)CC2)c1` were, in that order, 13.1%, 11.4% and 8.25%.
For `CS(=O)(=O)CCNc1nccc(N2CCc3ncnc(Nc4ccc(OCc5cccc(F)c5)c(Cl)c4)c3C2)n1`, in that order: -1.94%, -1.97% and -1.99%.
For `CN1CCN(CCCN(Cc2cccc(-c3ccc(CNCCc4ccccc4)cc3)c2)C(=O)Nc2ccccc2)CC1`, in that order: 2.48%, 7.14% and 1.35%.
With `CCCCOc1ccccc1C(=O)NCc1csc(-c2ccccc2)n1`, the inhibition in test [1] was -0.31%; in test [2], 1.14%; in test [3], 0.41%.
Take `CC(=O)Nc1ccc(C(=O)Nc2cccc(-c3ccc(-c4nc5cc(F)ccc5[nH]4)cc3)c2)cn1`: the results for the inhibition in test [1], in test [2] and in test [3] were -1.01%, 2.17% and 0.38%, respectively.
For `O=C(c1ccc(-c2ccccn2)s1)N1CCc2cc3nccc(N4CCN5CCC[C@H]5C4)c3cc21`, in that order: 8.55%, 8.34% and 8.66%.
Regarding `CCCCC(=O)Nc1ccc(Nc2nc(C)cc(N3CCCC3)n2)cc1`, the inhibition in test [1] is 2.54%; in test [2], 3.88%; in test [3], 3.88%.
As for `N#Cc1ccc(N/C(=N\c2ccc(-c3ccccc3)cc2)NC2CCCc3ccccc32)c(O)c1` (stereo not given), the results for the inhibition in test [1], in test [2] and in test [3] were -1.53%, 0.81% and -0.07%, respectively.
The like results for `Brc1ccsc1-c1nc(NC2CCN(Cc3ccccc3)CC2)no1` were, in that order, -0.23%, 5.86% and -0.38%.
Consider `Oc1cc(Nc2ccnc3cc(-c4cccc(CN5CCCCC5)c4)ccc23)c(F)cc1Cl`, for which the inhibition in test [1] was found to be 3.41%; in test [2], 2.51%; in test [3] it was 2.54%.
The like results for `CCNc1cc(C(=O)N[C@@H](Cc2ccccc2)[C@H](O)CNC2CC3CCC2C3)cc(N2CCCCS2(=O)=O)c1` (stereo not given in full) were, in that order, 1.78%, 1.76% and -3.22%.
For `COc1ccc2c(NN=Cc3ccc(N(C)C)cc3)ccnc2c1`, in that order: 10.8%, 10.8% and 8.44%.
Consider `Cc1ccc2[nH]c(Nc3ccc(Nc4nc5cc(C)ccc5[nH]4)c(C)c3)nc2c1`, for which the inhibition amounted to 0.87% in test [1], 2.18% in test [2] and 0.88% in test [3].
The like results for `O=C(NCc1ccccc1)OC1CNCCC1c1ccc(C(O)Cc2ccccc2)cc1` (stereo not given) were, in that order, 1.68%, 1.62% and 2.32%.
The like results for `Fc1ccc(Nc2ccnc3cc(I)ccc23)c(Cl)c1` were, in that order, 2.32%, 2.73% and 1.47%.
For `O=S(=O)(c1c(Cl)cccc1Cl)N1CCCCC(c2ccc(C(F)(F)F)cc2)=N1`, in that order: 2.16%, 4.23% and 4.51%.
As for `NS(=O)(=O)c1ccc(CNC(=O)c2cnc3c(O)cccc3c2Nc2cccc(NC(=O)c3ccc(Cl)c(Cl)c3)c2)cc1`, the inhibition in test [1] was determined as 5.22%; in test [2] it was 5.59%; in test [3], 5.34%.
As to `CC(C)CNCc1ccc(-c2cccc(CN(CCCN3CCN(C)CC3)C(=O)/C=C/c3ccccc3)c2)cc1`, the inhibition came to 5.83% in test [1], 5.21% in test [2] and 5.27% in test [3].
The like results for `Nc1nc(N)c2c(ccc3c2ccn3Cc2ccccc2)n1` were, in that order, 92.2%, 94% and 86.1%.
The like results for `COc1cc(Nc2ncc3c(C)nc(-c4cc5ccccc5[nH]4)n3n2)cc(OC)c1OC` were, in that order, 4.94%, 5.87% and 2.06%.
On to `CC(C)c1ncc(-c2ccncc2)c(C2CCC(CNC(=O)c3cccnc3)CC2)n1` (stereo not given), for which the inhibition in test [1] stood at 3.2%; in test [2], 1.25%; in test [3], 1.81%.
The like results for `Cc1noc(C)c1-c1cccc(C(=O)NC2CCN(CCNC(=O)C(c3ccccc3)c3ccccc3)CC2)c1` were, in that order, 2.71%, 1.09% and 1.64%.
For `CCNc1cc(C(=O)N[C@@H](Cc2ccccc2)[C@H](O)CN[C@@H]2CCc3ccccc32)cc(N2CCCC2=O)c1`, in that order: 10.5%, 2.63% and 2.15%.
Take `C[C@H]1CN(Cc2cccc(-c3cc(CNC(=O)c4cccc(CN5CCN(CCOc6ccccc6)CC5)c4)ccc3F)c2)CCN1`: the inhibition in test [1] turned out to be 0.77%; in test [2], 0.96%; in test [3], 2.94%.
The like results for `CCN1CCN(c2cc(C)c3cc(NC(=O)c4ccc(OC)c(OC)c4)ccc3n2)CC1` were, in that order, 0.58%, 0.53% and 0.24%.
The like results for `Cn1c(Sc2ncnc3sccc23)nc2ccccc21` were, in that order, 2.32%, 2.23% and 2.32%.

The values above are taken from ChEMBL document CHEMBL3433997, “St. Jude Leishmania screening dataset” (2016).
